From PubChem BioAssay (Tox21) come the findings set out here.

Test [1] in a line: qHTS assay to identify small molecule antagonists of the estrogen receptor alpha (ER-alpha) signaling pathway using the BG1 cell line in the presence of 0.1 nM 17-beta-estradiol - cell viability counter screen (AID 1259241). Also: nearly all actives have a fitted effect of over 40% in size. In short, it runs like this:
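VM7Luc4E2 cells (endogenous full-length ER-alpha, 4xERE-luciferase), cultured 5 days in charcoal-stripped serum, exposed to compounds with 0.1 nM 17beta-estradiol (final) for 22 hr at 37C. Viability read in same wells as live-cell protease fluorescence after 30 min.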

Test [2] in a line: qHTS assay to identify small molecule antagonists of the androgen receptor (AR) signaling pathway using the MDA cell line in the presence of 0.5 nM R1881 - cell viability counter screen (AID 1259242). Also: nearly all actives have a fitted effect of over 45% in size. Also: potency is read from the fitted curve at half-maximal effect. In short, it runs like this:
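Viability of MDA-kb2 cells was multiplexed with the luciferase AR readout; after 16 hr with compounds and R1881 at 0.5 nM final, CellTiter-Fluor fluorescence was recorded.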

Test [3] addresses Androgen receptor (Homo sapiens) (UniProt P10275). Description: qHTS assay to identify small molecule antagonists of the androgen receptor (AR) signaling pathway using the MDA cell line in the presence of 0.5 nM R1881 (AID 1259243). Also: nearly all actives have a fitted effect of over 50% in size. Also: potency is read from the fitted curve at half-maximal effect. In short, it runs like this: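 Reporter cells cultured without CO2 receive test chemicals, then 0.5 nM R1881 final; after 16 hr at 37C, ONE-Glo is added and light output recorded.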

A short description of test [4]: qHTS assay to identify small molecule HDAC inhibitors (AID 1259364).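 Also: wild-type HCT-116 cells with endogenous class I/II HDAC activity; top concentration of the series differs between compounds; nearly all actives have a fitted effect of over 45% in size.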 In short, it runs like this: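 Read-out: luminescence of HDAC-Glo I/II reagent, 30 min RT, reflecting class I/II deacetylase activity in whole HCT-116 cells pre-exposed 2 h to DMSO-dissolved compounds.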
The nature of test [5]: qHTS assay to identify small molecule HDAC inhibitors - cell viability counter screen (AID 1259365). Also: nearly all actives have a fitted effect of over 50% in size. Also: potency is read from the fitted curve at half-maximal effect. The gist of the method: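 Wild-type HCT-116 cells, 1,500/well, cultured overnight, then compound-treated 2 h at 37 C. Viability measured as ATP luminescence with CellTiter-Glo after 30 min at room temperature.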
The nature of test [6]: qHTS assay to identify small molecule agonists of the sonic hedgehog signaling (Shh) pathway - cell viability counter screen (AID 1259366). Also: nearly all actives have a fitted effect of over 50% in size. The gist of the method:
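NIH/3T3-derived Gli1-Luc reporter cells, 2,000 per well, received compound after 4 h and were treated about 23 h at 37C. Viability measured in the same wells by CellTiter-Fluor fluorescence after 1 h.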

Test [7] in a line: qHTS assay to identify small molecule antagonists of the sonic hedgehog signaling (Shh) pathway - cell viability counter screen (AID 1259367). Also: nearly all actives have a fitted effect of over 55% in size. The gist of the method:
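After a 4 hr settling period, 3T3 Gli1-Luc cells were treated with DMSO-dissolved chemicals and conditioned medium, kept 24 hr at 37C in 5% CO2, and assayed for viability by CellTiter-Fluor fluorescence following 1 hr reagent incubation.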

A short description of test [8]: qHTS assay to identify small molecule agonists of the sonic hedgehog signaling (Shh) pathway (AID 1259368; calls by dose curve;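 also: NIH/3T3-derived 3T3Gli1-Luc cells carrying a stable Gli1-driven firefly luciferase reporter; series mostly up to about 92 µM; nearly all actives have a fitted effect of over 15% in size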). The gist of the method: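 A Gli1 transcriptional response element controlled firefly luciferase in 3T3Gli1-Luc cells. Compounds and a positive control were added 4 hr after plating, and cells were incubated a further 24 hr at 37 C before luminescence detection.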

Test [9] can be described thus: qHTS assay to identify small molecule antagonists of the sonic hedgehog signaling (Shh) pathway (AID 1259369; calls by dose curve; also: nearly all actives have a fitted effect of over 45% in size; also: potency is read from the fitted curve at half-maximal effect). In short, it runs like this: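 For antagonist detection, the reporter line received test compounds together with conditioned medium, incubated 24hr at 37 C, 5% CO2, then luminescence was recorded following 30min room-temperature luciferase reagent incubation.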

Test [10] is described as follows: qHTS assay to identify small molecule agonists of the androgen receptor (AR) signaling pathway in the presence of an antagonist - cell viability counter screen (AID 1259379). Also: nearly all actives have a fitted effect of over 25% in size. Also: potency is read from the fitted curve at half-maximal effect. In short, it runs like this: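 Seed MDA-kb2 at 3,000 cells/well; incubate 5 hr, 37C, 0% CO2. Add nilutamide to 3.0uM final, then pin compounds at 15 concentrations. Incubate 16 hr. Add CellTiter-Fluor at 15 hr, read fluorescence after 1 hr.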

The nature of test [11]: qHTS assay to identify small molecule agonists of the estrogen receptor beta (ER-beta) signaling pathway - cell viability counter screen (AID 1259380). Also: nearly all actives have a fitted effect of over 30% in size. Also: potency is read from the fitted curve at half-maximal effect. In short, it runs like this: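 CellTiter-Glo read, 30 min RT, same wells as bla assay; cells ER-beta-UAS-bla HEK293T; 16 hr compound, 37C; medium 2% charcoal-stripped FBS.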
The target of test [12] is Androgen receptor (Homo sapiens) (UniProt P10275). Description: qHTS assay to identify small molecule agonists of the androgen receptor (AR) signaling pathway in the presence of an antagonist (AID 1259381; calls by dose curve; also: nearly all actives have a fitted effect of over 15% in size). The gist of the method: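 Test compounds at 15 concentrations were incubated for 16hr with MDA-kb2 reporter cells in presence of 3.0uM nilutamide (final). Signal: ONE-Glo luciferase luminescence.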

A short description of test [13]: qHTS assay to identify small molecule antagonists of the estrogen receptor beta (ER-beta) signaling pathway - cell viability counter screen (AID 1259382). Also: nearly all actives have a fitted effect of over 55% in size. Also: potency is read from the fitted curve at half-maximal effect. The gist of the method:
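In this multiplexed counter screen, cells were seeded at 2,000 per well in medium with 2% charcoal-stripped FBS and incubated 6 hr before compound and 1nM final E2 were added. Sixteen hours later, ATP-based luminescence reported viability.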

Test [14] in a line: qHTS assay to identify small molecule agonists or antagonists of the thyroid stimulating hormone receptor (TSHR) signaling pathway - wild type cell line counter screen (AID 1259384; calls by dose curve). The gist of the method: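 Wild-type HEK293 cells were plated 18 h at 37 C/5% CO2, pin-dosed with compound plus Ro20-1724 medium, held 30 min at room temperature, then given cAMP-d2 and anti-cAMP-cryptate; fluorescence was read after 1 h. Fifteen concentrations, triplicate.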

Test [15] concerns the target Thyrotropin receptor (Homo sapiens) (UniProt P16473). Description: qHTS assay to identify small molecule antagonists of the thyroid stimulating hormone receptor (TSHR) signaling pathway (AID 1259385; calls by dose curve; also: nearly all actives have a fitted effect of over 20% in size; also: potency is read from the fitted curve at half-maximal effect). The gist of the method:
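TSHR-HEK293 cells were plated and held 18 h at 37C/5% CO2, then given compound plus Ro20-1724 and stimulated with TSH at 1.5 ng/mL final. After 30 min at room temperature, cAMP was detected with cAMP-d2/anti-cAMP-cryptate (1 h) by fluorescence.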

The target in test [16] is Estrogen receptor (Homo sapiens) (UniProt P03372). Description: qHTS assay to identify small molecule antagonists of the estrogen receptor alpha (ER-alpha) signaling pathway using the BG1 cell line in the presence of 0.1 nM 17-beta-estradiol (AID 1259244). Also: nearly all actives have a fitted effect of over 50% in size. In short, it runs like this:
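Estradiol at 0.1 nM (final) stimulates the endogenous ER-alpha of VM7Luc4E2 cells carrying an ERE-driven luciferase; compounds are co-incubated 22 h at 37C and luciferase output quantified by luminescence.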

The target of test [17] is Estrogen receptor beta (Homo sapiens) (UniProt Q92731). Description: qHTS assay to identify small molecule agonists of the estrogen receptor beta (ER-beta) signaling pathway (AID 1259377; active = well fitted activation curve with a large enough effect in the signal ratio in the repeat runs, not every such curve was filed as active; the % refers to the signal ratio). In short, it runs like this:
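ER-beta-UAS-bla HEK293T cells in medium with 2% charcoal-stripped FBS were exposed to compounds for 16 h at 37C. Beta-lactamase reporter activity was read as fluorescence after 2 h with LiveBLAzer B/G FRET substrate at room temperature.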

Test [18] shares this target. Description: qHTS assay to identify small molecule antagonists of the estrogen receptor beta (ER-beta) signaling pathway (AID 1259378; active = well fitted inhibition curve with a large enough effect in the signal ratio in the repeat runs, not every such curve was filed as active; the % refers to the signal ratio). The gist of the method:
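ER-beta-UAS-bla HEK293T (GripTite) cells in 2% charcoal-stripped FBS medium were preincubated 6 hr at 37C, dosed with compound, then stimulated with 1 nM E2 (final) for 16 hr; beta-lactamase reporter read by B/G FRET fluorescence after 2 hr substrate loading.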

Test [19] concerns the target Estrogen receptor (Homo sapiens) (UniProt P03372). Description: qHTS assay to identify small molecule agonists of the estrogen receptor alpha (ER-alpha) signaling pathway in the presence of an antagonist (AID 1259383; calls by dose curve; also: top concentration of the series differs between compounds; nearly all actives have a fitted effect of over 15% in size). The gist of the method:
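Stably transfected VM7Luc4E2 reporter cells, kept 5 days in charcoal-stripped serum, received ICI-182,780 at 10.0nM final before compound addition. Following 22hr incubation at 37C and 5% CO2, luciferase signal was read by luminescence.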

A short description of test [20]: qHTS assay to identify small molecule phospholipidosis (PLD) inducers (AID 1259344; active = well fitted curve in the direction sought with a large enough effect; an effect the other way counts as inactive or inconclusive). The gist of the method:
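HepG2 cells grown on collagen I take up LipidTOX Red while exposed to compound for 24 h; after fixation they are imaged at 20x and pit metrics are extracted.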

Results filed as inconclusive are left out. Active and inactive are the calls of the source. Unless noted, calls follow the shape of the dose curve; as a rule, active = well fitted curve in the direction sought with a large enough effect in the repeat runs; inconclusive = weak or mixed curves; inactive = no such curve, though single readings can be large; an effect the other way counts as inactive or inconclusive.

Androgen receptor (Homo sapiens), sequence (P10275 whole entry, looked up): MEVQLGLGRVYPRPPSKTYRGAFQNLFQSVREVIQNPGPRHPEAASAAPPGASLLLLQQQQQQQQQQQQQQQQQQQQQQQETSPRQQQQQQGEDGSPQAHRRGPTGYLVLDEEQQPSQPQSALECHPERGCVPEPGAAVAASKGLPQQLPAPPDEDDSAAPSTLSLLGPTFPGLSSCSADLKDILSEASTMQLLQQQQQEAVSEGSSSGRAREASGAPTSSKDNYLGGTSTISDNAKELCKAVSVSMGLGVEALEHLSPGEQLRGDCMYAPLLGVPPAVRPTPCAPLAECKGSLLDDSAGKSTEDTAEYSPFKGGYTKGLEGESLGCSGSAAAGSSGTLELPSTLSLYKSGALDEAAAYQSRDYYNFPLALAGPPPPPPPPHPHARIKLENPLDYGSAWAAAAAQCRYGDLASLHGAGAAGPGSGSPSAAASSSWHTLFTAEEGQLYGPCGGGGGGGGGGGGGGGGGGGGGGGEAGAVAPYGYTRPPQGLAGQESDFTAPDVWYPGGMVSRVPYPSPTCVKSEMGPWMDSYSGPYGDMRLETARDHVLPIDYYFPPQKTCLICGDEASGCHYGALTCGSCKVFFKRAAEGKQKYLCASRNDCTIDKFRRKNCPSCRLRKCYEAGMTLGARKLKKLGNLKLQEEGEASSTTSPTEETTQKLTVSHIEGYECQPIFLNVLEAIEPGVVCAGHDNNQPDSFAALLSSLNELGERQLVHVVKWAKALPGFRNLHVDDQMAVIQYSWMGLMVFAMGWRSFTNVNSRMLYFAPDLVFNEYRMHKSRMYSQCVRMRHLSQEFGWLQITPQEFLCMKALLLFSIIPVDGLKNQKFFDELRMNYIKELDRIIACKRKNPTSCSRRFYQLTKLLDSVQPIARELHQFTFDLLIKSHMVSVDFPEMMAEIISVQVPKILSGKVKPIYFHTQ
Thyrotropin receptor (Homo sapiens), sequence (P16473 whole entry, looked up): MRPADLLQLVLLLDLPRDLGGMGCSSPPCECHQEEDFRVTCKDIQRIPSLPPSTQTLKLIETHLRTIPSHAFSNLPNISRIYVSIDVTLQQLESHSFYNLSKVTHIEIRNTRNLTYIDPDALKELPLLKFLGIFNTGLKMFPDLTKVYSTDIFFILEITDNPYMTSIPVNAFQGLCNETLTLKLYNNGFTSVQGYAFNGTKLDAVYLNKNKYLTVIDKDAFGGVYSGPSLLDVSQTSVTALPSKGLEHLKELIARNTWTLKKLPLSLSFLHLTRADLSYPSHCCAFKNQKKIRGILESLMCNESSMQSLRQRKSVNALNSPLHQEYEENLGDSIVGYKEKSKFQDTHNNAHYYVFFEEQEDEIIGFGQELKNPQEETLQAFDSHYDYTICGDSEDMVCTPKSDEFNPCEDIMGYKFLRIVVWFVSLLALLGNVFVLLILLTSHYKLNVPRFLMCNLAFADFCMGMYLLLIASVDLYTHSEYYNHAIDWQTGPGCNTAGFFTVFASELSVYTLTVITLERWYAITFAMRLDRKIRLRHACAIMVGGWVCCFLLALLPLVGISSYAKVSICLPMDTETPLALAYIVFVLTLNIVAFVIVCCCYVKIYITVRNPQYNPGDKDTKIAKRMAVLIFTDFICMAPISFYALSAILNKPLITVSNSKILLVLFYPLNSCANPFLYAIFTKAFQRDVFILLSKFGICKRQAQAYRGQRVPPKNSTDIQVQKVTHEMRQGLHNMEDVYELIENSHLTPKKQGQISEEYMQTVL
Estrogen receptor (Homo sapiens), sequence (P03372 whole entry, looked up): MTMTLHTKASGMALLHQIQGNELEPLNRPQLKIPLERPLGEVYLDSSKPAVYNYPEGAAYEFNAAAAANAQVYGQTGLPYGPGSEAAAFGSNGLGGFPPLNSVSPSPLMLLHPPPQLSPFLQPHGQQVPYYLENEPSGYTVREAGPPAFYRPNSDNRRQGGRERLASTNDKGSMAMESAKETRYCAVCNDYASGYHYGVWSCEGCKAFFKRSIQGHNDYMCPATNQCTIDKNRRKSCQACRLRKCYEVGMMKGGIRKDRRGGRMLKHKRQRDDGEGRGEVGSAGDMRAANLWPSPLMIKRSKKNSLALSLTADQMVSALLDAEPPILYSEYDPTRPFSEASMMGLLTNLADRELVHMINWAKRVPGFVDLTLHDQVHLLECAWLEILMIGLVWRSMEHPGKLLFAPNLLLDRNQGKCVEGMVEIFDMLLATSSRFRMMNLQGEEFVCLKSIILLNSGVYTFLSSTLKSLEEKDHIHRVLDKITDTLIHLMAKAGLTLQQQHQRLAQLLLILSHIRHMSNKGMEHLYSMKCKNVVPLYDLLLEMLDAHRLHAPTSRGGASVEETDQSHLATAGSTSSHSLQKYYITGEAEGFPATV
Estrogen receptor beta (Homo sapiens), sequence (Q92731 whole entry, looked up): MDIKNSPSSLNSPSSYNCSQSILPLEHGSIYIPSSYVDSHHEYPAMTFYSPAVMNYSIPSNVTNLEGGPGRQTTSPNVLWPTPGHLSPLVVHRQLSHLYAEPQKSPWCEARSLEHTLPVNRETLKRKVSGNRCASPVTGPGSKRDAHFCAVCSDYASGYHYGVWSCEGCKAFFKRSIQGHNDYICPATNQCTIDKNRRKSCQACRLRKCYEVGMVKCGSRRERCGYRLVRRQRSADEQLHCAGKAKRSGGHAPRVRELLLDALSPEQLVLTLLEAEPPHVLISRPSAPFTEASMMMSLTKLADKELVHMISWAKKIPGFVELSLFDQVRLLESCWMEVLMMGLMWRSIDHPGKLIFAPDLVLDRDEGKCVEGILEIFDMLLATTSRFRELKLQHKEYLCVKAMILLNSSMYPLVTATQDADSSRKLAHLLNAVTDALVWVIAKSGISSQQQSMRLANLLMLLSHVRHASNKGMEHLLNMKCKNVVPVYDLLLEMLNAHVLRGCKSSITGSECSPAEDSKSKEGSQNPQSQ

Take `FC(Cl)(Cl)Cl`: the Potency result in [1], in test [2], in test [3], in test [4], in test [5] and in [6] was “inactive” each time. In addition, the Potency result in test [7], in [8], in test [9], in [10], in [11] and in test [12] was “inactive” throughout. The Potency entry in [13] and in test [15] was “inactive” throughout. For the same molecule, in test [14], the result was inactive.

In the case of `COC(=O)N(C(=O)N1COC2(C(=O)OC)Cc3cc(Cl)ccc3C2=N1)c1ccc(OC(F)(F)F)cc1` (configuration not stated), the Potency entry in [1], in [2], in test [16], in [4], in test [5] and in test [6] was “inactive” each time. For the same molecule, the Potency entry in [7], in test [8], in test [17], in test [18], in [10] and in test [11] was “inactive” in each case. Moreover, the Potency entry in test [12], in test [13] and in test [19] was “inactive” in each case. For the same molecule, the molecule was classed as inactive in test [14].

As to `C[C@H]1CC[C@@H]2[C@@H](C)[C@H]3[C@H](C[C@H]4[C@@H]5CC=C6CC(O[C@@H]7O[C@H](CO)[C@H](O)[C@H](O[C@@H]8O[C@H](CO)[C@@H](O)[C@H](O)[C@H]8O)[C@H]7O[C@H]7O[C@@H](C)[C@H](O)[C@@H](O)[C@H]7O)CC[C@]6(C)[C@H]5CC[C@]34C)N2C1` (some centres not stated), the Potency result in test [1], in test [16], in test [20], in [4], in [7] and in test [8] was “inactive” each time. In addition, the Potency result in test [19] was “inactive”. The Potency in test [2] was 25.1 µM (active); in [5], 28.2 µM (active); in test [10] it was 22.4 µM (active); in test [11], 15.8 µM (active); in test [13] it was 25.1 µM (active); in test [15], 10 µM (active). Moreover, the call in test [14] was inactive.

Regarding `COc1ccc(/C(=C/C(=O)N2CCOCC2)c2ccc(Cl)cc2)cc1OC`, the Potency entry in [1], in test [2], in test [4], in test [5], in [6] and in test [8] was “inactive” in each case. The Potency result in [17], in test [18], in [10] and in test [12] was “inactive” each time. Further, the Potency in test [3] is 1.54 µM (active); in test [11], 68.6 µM (active). Moreover, the result in [14] was inactive.

Take `Oc1ccccc1Br`: the Potency entry in test [1], in [2], in test [16], in test [4], in test [5] and in [6] was “inactive” in each case. For the same molecule, the Potency result in [7], in test [8], in [9], in test [10], in [11] and in test [13] was “inactive” each time. Moreover, the Potency result in test [19] was “inactive”.

Turning to `CC(C)(O)c1cnn2c(-c3ccc(F)c(-c4c(F)cccc4C#N)c3)cnc2n1`, the Potency result in test [1], in [2], in test [4], in [5], in test [8] and in test [12] was “inactive” in each case. The Potency result in test [13] and in test [15] was “inactive” throughout. Moreover, the Potency is 61.1 µM (active) in test [3], 4.33 µM (active) in [9] and 27.3 µM (active) in [11]. In addition, the molecule was called inactive in [14].

In the case of `CCOCCOC(C)=O`, the Potency entry in [1], in test [2], in test [16], in [20], in test [4] and in test [5] was “inactive” in each case. The Potency result in [6], in test [7], in test [8], in test [10], in test [13] and in test [19] was “inactive” in each case. The Potency entry in test [15] is “inactive”. For the same molecule, the molecule was classed as inactive in test [14].
